This is an account of results in ChEMBL document CHEMBL3433997, “St. Jude Leishmania screening dataset” (2016).

One may read the inhibition as the drop in the measured response relative to a control, in per cent.

This assay deals with Glucose transporter (Leishmania mexicana) (UniProt O61059). Nature of the assay: ST_JUDE_LEISH: Cytotoxicity at 2uM final concentration against transgenic Leishmania Mexicana promastigotes LmGT2 that are glucose transport deficient and complemented with the L. Mexicana glucose transporter 2. Activity is measured by DNA content using SYBR green in vitro. In kind it is functional.
For the molecule `CN(CCCNCc1cccc2ccccc12)CCCNCc1cccc2ccccc12`, the inhibition came out at 1.98%.
Under `CN(CCCc1c[nH]c2ccccc12)CCC1CCC(NC(=O)/C=C/c2ccc(Cl)c(Cl)c2)CC1` (stereo unspecified) stands 1.8%; under `Fc1ccc(COc2ccc(Nc3ncnc4ccc(I)cc34)cc2Cl)cc1`, 1.83%; under `COc1ccc2ccccc2c1CNCCCCCCNCc1c(OC)ccc2ccccc12`, -3.28%.
For the molecule `CON(CCCN(C)C)C(=N)N`, the inhibition came to 0.26%.
Under `COc1ccc(OC)c(NC(=O)c2c(-c3c(F)cccc3Cl)noc2C)c1` stands 2.52%.
As to `c1ccc(CN2CCC(NCc3ccc(-c4cccc(CNC5CCCC5)c4)cc3)CC2)cc1`, the inhibition worked out at 0.89%.
As to `Cc1nc(C)c(CC(=O)Nc2ccc(-c3cccc(-c4nc5cccc(C)c5[nH]4)c3)cc2)s1`, the inhibition is 4.14%.
Under `Cc1cccc2nc(-c3cccc(-c4ccc(NC(=O)c5ccncc5)cc4)c3)[nH]c12` stands 2%; under `Cc1ccc(N2C(N)=NC(N)=NC2(C)C)cc1Cl`, 8.05%.
Under `CCCC/C=C(\Cl)c1ccc(O)c2c1C[C@H]1C[C@H]3[C@H](N(C)C)C(O)=C(C(N)=O)C(=O)[C@@]3(O)C(O)=C1C2=O` stands 0.16%; under `O=C(O)CCSSc1cccc[n+]1[O-]`, 3.25%.
Consider `COc1cc2c(cc1OC)C(C(=O)Nc1ccc(C(F)(F)F)cc1)C(c1cccs1)N(C)C2=O` (stereo unspecified), for which the inhibition is 1.2%.
To `CCOC(=O)c1cc(C(=O)NCCCCN2CCC(c3ccc4c(c3OC)CCCC4)CC2)ccc1-c1ccc(C(F)(F)F)cc1` belongs 1.36%; to `CCCCCc1ccc(NC(=O)Nc2ccc(Cn3ncc(N4CCCNCC4)c(Cl)c3=O)cc2)cc1`, 0.47%.
Turning to `Cc1cccc2nc(-c3cccc(-c4cccc(NC(=O)c5c[nH]cn5)c4)c3)[nH]c12`, the inhibition was -1.05%.
